{"source": "PubChem BioAssay AID651820", "about": "(National Center for Advancing Translational Sciences (NCATS), 2012)", "note": "Hit rate of the full screen: of about 340,000 compounds, about 12,000 (3.5%) were called active. Roughly 18% stayed inconclusive and do not appear here. This is one part of a sample in which actives are shown more often than they occur. Calls follow the shape of the dose curve; as a rule, active = well fitted inhibition curve with a large enough effect; inconclusive = small, poorly fitted or top-dose-only effect, or another doubt; inactive = no such curve, though single readings can be large or run the other way. % is scaled to controls: 0 for no effect and ±100 for the full control effect; potency is read from the fitted curve at half-maximal effect.", "data": [{"test": "qHTS Assay for Inhibitors of Hepatitis C Virus (HCV)", "conditions": "Huh7.5.1 HCVcc-Cre infection, luciferase reporter, 44 h; series mostly up to 41.8 µM; activity change, negative = inhibition: at the top concentration", "method_in_brief": "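Infectious HCV cell culture screen: compound-treated cells (1,000/well, pre-plated 4 h) are infected with HCVcc-Cre at roughly 0.5 moi and grown 44 h. Infection is quantified by luciferase signal after 15 min substrate incubation at room temperature.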", "values": [{"compound": "COc1ccccc1CNC(=O)COC(=O)CNS(=O)(=O)c1ccc(NC(C)=O)cc1", "activity change, negative = inhibition": "3.91% (inactive)"}, {"compound": "CCOc1ccc(CCNC(=O)CN2C(=O)NC3(CCc4ccccc43)C2=O)cc1OCC", "note": "(stereo unspecified)", "activity change, negative = inhibition": "7.59% (inactive)"}, {"compound": "O=C(Nc1cccc(C(F)(F)F)c1)c1ccc(N2CCNCC2)c([N+](=O)[O-])c1", "Potency": "12.6 µM (active)"}, {"compound": "CC[C@]1(C(=O)OC)[C@H]2C(=O)N(C)C(=O)[C@H]2[C@H]2CN(C)C(=NCc3ccccc3)N21", "activity change, negative = inhibition": "3.22% (inactive)"}, {"compound": "CN(CC#CCC(c1ccccc1)c1ccccc1)C(C)(C)C", "Potency": "10 µM (active)"}, {"compound": "CC(C)Oc1ccc(C(=O)NCC(=O)Nc2ccc3c(c2)CCC3)cc1", "activity change, negative = inhibition": "17.9% (inactive)"}, {"compound": "O=C(NNc1c2ccccc2nc2ccccc12)c1cc2ccccc2cc1O", "Potency": "2.82 µM (active)"}, {"compound": "CN1CCc2ccccc2C1Cc1ccccc1NC(=O)c1sc2ccccc2c1Cl", "note": "(stereo unspecified)", "Potency": "14.1 µM (active)"}, {"compound": "O=C(Cn1cnc2ccccc2c1=O)NNC(=O)c1ccccc1F", "activity change, negative = inhibition": "17.9% (inactive)"}, {"compound": "CCOC(=O)C(C)n1cnc2sc(C)c(C)c2c1=O", "note": "(stereo unspecified)", "activity change, negative = inhibition": "1.73% (inactive)"}, {"compound": "Cc1ccc(OCCOCCOc2ccc(Br)cc2/C=N\\NC(=O)c2ccncc2)cc1", "activity change, negative = inhibition": "4.5% (inactive)"}, {"compound": "O=C1c2ccccc2C(=O)c2c1cccc2N1CCN(C/C=C/c2ccccc2)CC1", "Potency": "11.2 µM (active)"}, {"compound": "CCN(CC)CCCNC(=O)c1c(O)c2cc(F)cc3c2n(c1=O)C(C)CC3", "note": "(stereo unspecified)", "Potency": "10 µM (active)"}, {"compound": "COc1cc(OC)nc(S(C)(=O)=O)n1", "activity change, negative = inhibition": "5.26% (inactive)"}, {"compound": "Cc1cc(NC(=O)CN2C(=O)NC(CC(C)C)C2=O)no1", "note": "(stereo unspecified)", "activity change, negative = inhibition": "18.5% (inactive)"}, {"compound": "CCOC(=O)[C@H]1[C@H]2COc3cc(OC)ccc3[C@@H]2N2C(=O)CN(Cc3ccc(Cl)cc3)C(=O)[C@@]12C", "activity change, negative = inhibition": "1.97% (inactive)"}, {"compound": "COc1ccc(C2CC(c3cccs3)=NN2C(=O)CCC(=O)O)cc1OC", "note": "(stereo unspecified)", "activity change, negative = inhibition": "4.23% (inactive)"}, {"compound": "NC(=O)COC(=O)/C=C/c1ccc2ccccc2n1", "activity change, negative = inhibition": "-4.15% (inactive)"}, {"compound": "CC1(c2ccccc2)NC(=O)N(CC(=O)Nc2cc(Cl)ccc2N2CCOCC2)C1=O", "note": "(stereo unspecified)", "activity change, negative = inhibition": "10.1% (inactive)"}, {"compound": "Cc1cnc(NC(=O)c2ccccn2)s1", "Potency": "10 µM (active)"}, {"compound": "CCCc1cc(=O)[nH]c(SCC(=O)Nc2ccc(S(=O)(=O)N3CCCC3)cc2)n1", "activity change, negative = inhibition": "-9.93% (inactive)"}, {"compound": "O=C(CN1CCOCC1)Nc1ccccc1", "activity change, negative = inhibition": "-2.17% (inactive)"}, {"compound": "O=C(CNC(=O)c1ccccc1Br)NNC(=O)c1cccs1", "activity change, negative = inhibition": "9.22% (inactive)"}, {"compound": "COC(=O)c1c(NC(=O)CCCC(=O)O)sc2c1CCCCC2", "activity change, negative = inhibition": "-1.74% (inactive)"}, {"compound": "CC(=O)N1c2ccc(S(=O)(=O)N3CCCC(C(=O)NCc4ccc(Cl)cc4)C3)cc2CC1C", "note": "(stereo unspecified)", "Potency": "5.62 µM (active)"}, {"compound": "CCC(=O)N1c2ccc(S(=O)(=O)NCc3ccco3)cc2CC1C", "note": "(stereo unspecified)", "activity change, negative = inhibition": "4.82% (inactive)"}, {"compound": "CN(Cc1cccs1)C(=O)CN1C(=O)c2ccccc2S1(=O)=O", "activity change, negative = inhibition": "33.4% (inactive)"}, {"compound": "CC(=O)C[C@H](O)CC(=O)[C@@H]1OC(=O)[C@@H](C)C/C=C\\Cc2ccccc21", "activity change, negative = inhibition": "-6.09% (inactive)"}, {"compound": "CCC1CCCCN1CCCNC(=O)C1CCC(Cn2c(=O)[nH]c3ccccc3c2=O)CC1", "note": "(stereo unspecified)", "activity change, negative = inhibition": "-13.2% (inactive)"}, {"compound": "Cc1ccccc1NC(=O)Cc1nc(COC(=O)c2ccc(C(F)(F)F)cc2)cs1", "activity change, negative = inhibition": "-7.12% (inactive)"}, {"compound": "CCCC(=O)NC(C)C(c1cccs1)N1CCN(c2ccccc2)CC1", "note": "(stereo unspecified)", "activity change, negative = inhibition": "-14.3% (inactive)"}, {"compound": "O=C1CC(c2ccccc2)C(=O)N2C(=O)CC(c3ccccc3)C(=O)N12", "note": "(stereo unspecified)", "activity change, negative = inhibition": "17.1% (inactive)"}, {"compound": "COc1ccc(NS(=O)(=O)c2ccc(N3CCOCC3)c(NC(=O)/C=C/C(=O)O)c2)cc1", "activity change, negative = inhibition": "-1.43% (inactive)"}, {"compound": "NC(=O)c1ncn([C@@H]2O[C@H](CN=C3NS(=O)(=O)c4ccccc43)[C@@H](O)[C@H]2O)n1", "activity change, negative = inhibition": "13.5% (inactive)"}, {"compound": "CCCCn1c(N)c(N(CCOC)C(=O)c2cccc(S(=O)(=O)N3CCCCC3)c2)c(=O)[nH]c1=O", "activity change, negative = inhibition": "9.94% (inactive)"}, {"compound": "Cc1ccc(NC(=O)CSCC(=O)Nc2sccc2C#N)cc1", "activity change, negative = inhibition": "7.78% (inactive)"}, {"compound": "COC(=O)[C@]1(CC(C)C)N[C@H](c2ccc(SC3CCCCC3)cc2)[C@@H]2C(=O)N(C)C(=O)[C@@H]21", "activity change, negative = inhibition": "3.15% (inactive)"}, {"compound": "COc1ccc(OC)c(NC(=O)c2sc3nc(C)cc(C)c3c2N)c1", "activity change, negative = inhibition": "20.2% (inactive)"}, {"compound": "COc1ccccc1NC(=O)COC(=O)COc1ccccc1F", "activity change, negative = inhibition": "1.95% (inactive)"}, {"compound": "CSCc1cc(N2CCOCC2)nc(SCc2ccc(Cl)cc2Cl)n1", "activity change, negative = inhibition": "-16.6% (inactive)"}, {"compound": "COc1cc(Br)c(-c2sc(Nc3ccccc3)n[n+]2-c2ccccc2)cc1OC", "activity change, negative = inhibition": "5.25% (inactive)"}, {"compound": "Nc1c(C(=O)c2cccs2)sc2nsc(SCCN3CCCCC3)c12", "Potency": "10 µM (active)"}, {"compound": "COCCn1c(SC(C)C(=O)NC2CC2)nnc1-c1cccc(C)c1", "note": "(stereo unspecified)", "activity change, negative = inhibition": "9.78% (inactive)"}, {"compound": "COc1ccccc1N1CC(O)=C(c2nc3ccccc3s2)C1=N", "Potency": "11.2 µM (active)"}, {"compound": "COc1ccc2[nH]c3ccc(OC)cc3c2c1", "Potency": "25.1 µM (active)"}, {"compound": "O=c1oc2ccccc2cc1-c1csc(Nc2ccc(O)cc2)n1", "Potency": "31.6 µM (active)"}, {"compound": "COc1ccc(C)cc1NC(=O)c1cc(-c2ccccc2)nc2c1cnn2C(C)C", "activity change, negative = inhibition": "-27.2% (inactive)"}, {"compound": "CCOc1ccc(C(=O)CCC(=O)NC2=NCCS2)cc1", "activity change, negative = inhibition": "5.16% (inactive)"}, {"compound": "Cc1cccc(N2CCN(C(=O)c3cccc(S(=O)(=O)N4CCc5ccccc5C4)c3)CC2C)c1", "note": "(stereo unspecified)", "Potency": "7.08 µM (active)"}, {"compound": "CCOc1ccc(-c2c(C)n([O-])c3c([n+]2=O)CCCC3)cc1", "activity change, negative = inhibition": "3.27% (inactive)"}, {"compound": "CN(C)CCOC1c2ccccc2-c2ccccc21", "activity change, negative = inhibition": "-15.1% (inactive)"}, {"compound": "CCCCn1c(SCC(=O)N2CCC(C(=O)OCC)CC2)nc2cc(S(N)(=O)=O)ccc21", "activity change, negative = inhibition": "-7.54% (inactive)"}, {"compound": "CCc1ccccc1NC(=O)NCCN1CCCCC1", "activity change, negative = inhibition": "-6.99% (inactive)"}, {"compound": "COc1ccc(-c2cc(C(F)(F)F)nc(SCCC(=O)NCc3ccco3)n2)cc1", "activity change, negative = inhibition": "-54.1% (inactive)"}, {"compound": "CCOc1ccc(-c2cc(C)[n+](CCN(CC)CC)c(-c3ccc(OCC)cc3)c2)cc1", "Potency": "11.2 µM (active)"}, {"compound": "O=C(CNC(=O)c1ccccc1Br)NCCSc1ccc(Br)cc1", "activity change, negative = inhibition": "-3.3% (inactive)"}, {"compound": "Cc1cc(C(F)(F)F)nn1-c1nc(-c2ccco2)cc(C(F)(F)F)n1", "activity change, negative = inhibition": "-21.2% (inactive)"}, {"compound": "Cc1ccc(F)cc1NC(=O)CSCc1c(C)noc1C", "activity change, negative = inhibition": "7.86% (inactive)"}, {"compound": "Cc1ccccc1-c1cc(C(=O)NCc2cccs2)n(CC2CC(c3cccnc3)=NO2)n1", "note": "(stereo unspecified)", "activity change, negative = inhibition": "-8.14% (inactive)"}, {"compound": "COc1cccc(-n2c(SCC(=O)NC3CCS(=O)(=O)C3)nc3ccccc3c2=O)c1", "note": "(stereo unspecified)", "activity change, negative = inhibition": "21.3% (inactive)"}, {"compound": "Cc1[nH]c2ccccc2c1C(=O)C(C)Sc1nnc(C2CC2)o1", "note": "(stereo unspecified)", "activity change, negative = inhibition": "8.19% (inactive)"}, {"compound": "Cc1cc(=O)oc2ccc(OCC(=O)O)cc12", "activity change, negative = inhibition": "11% (inactive)"}, {"compound": "COc1ccc(N2CCN(C(=O)CNC(=O)c3ccc(Br)o3)CC2)cc1", "activity change, negative = inhibition": "12.5% (inactive)"}, {"compound": "C=CCc1ccc(OCC(O)CN2CCN(Cc3ccccc3)CC2)c(OC)c1", "note": "(stereo unspecified)", "activity change, negative = inhibition": "-23.4% (inactive)"}, {"compound": "CC[C@]12c3[nH]c4ccc(OC)cc4c3CCN1C(=O)C(CC(=O)NCc1ccco1)C[C@@H]2C(=O)N1CCN(C(=O)C2CC2)CC1", "note": "(stereo partly specified)", "activity change, negative = inhibition": "36.7% (inactive)"}, {"compound": "CCn1nc(C(=O)Nc2ccc(N3CCOCC3)cc2)c2ccccc2c1=O", "activity change, negative = inhibition": "-5.96% (inactive)"}]}]}
